# Screening data (PubChem)
# TSHR antag – Antagonists of the Thyroid Stimulating Hormone Receptor: HTS campaign; TSHR-expressing cells, TSH-stimulated cAMP HTRF, 2 h; stronger effect = lower value; 330,000 tested, 0.2% active; activity change, negative = inhibition, % at 11.5 µM; AID 504810, 2011; Thyrotropin receptor (Homo sapiens), P16473;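 active = activity change below a set negative limit, meaning inhibition stronger than a set level, cut at about -70% in these data; inconclusive = activity change between two set negative limits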; note: % is set by controls: 0 for no effect and ±100 for the full control effect
#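 Cell-based HTRF cAMP assay; TSHR cells + compound, TSH EC80 (4nM final), 2 h, 37 deg C. Lysis with anti-cAMP cryptate and cAMP-d2, 30 min RT, read 665/620 nm.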
# VDR inhibitor – Inhibitors of the vitamin D receptor (VDR): qHTS | VDR-SRC2-3 peptide fluorescence polarization, 2 h | Vitamin D3 receptor (Homo sapiens), P11473 | Potency, µM, for the others: max response, negative = inhibition, most hits filed as inhibitors | 400,000 tested, 0.93% active; note: potency is the fitted concentration of half-maximal effect; % is set by controls: 0 for no effect and ±100 for the full control effect
# Target sequence (P11473 whole entry, looked up): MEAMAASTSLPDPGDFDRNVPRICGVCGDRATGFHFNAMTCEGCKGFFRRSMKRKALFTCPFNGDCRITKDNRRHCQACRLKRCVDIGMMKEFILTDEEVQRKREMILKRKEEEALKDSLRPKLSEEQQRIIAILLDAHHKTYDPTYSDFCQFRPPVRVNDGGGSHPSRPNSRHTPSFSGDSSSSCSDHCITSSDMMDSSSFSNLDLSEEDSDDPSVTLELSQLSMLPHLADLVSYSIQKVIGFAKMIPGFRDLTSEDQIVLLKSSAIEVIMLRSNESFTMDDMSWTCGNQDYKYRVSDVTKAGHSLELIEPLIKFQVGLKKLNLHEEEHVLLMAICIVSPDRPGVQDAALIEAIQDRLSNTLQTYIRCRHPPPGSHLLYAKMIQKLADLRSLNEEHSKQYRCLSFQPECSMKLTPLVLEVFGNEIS
#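 Inhibition of the VDR/SRC2-3 peptide interaction is quantified by fluorescence polarization. Compounds (23 nl, pintool) incubate with the reagents for 2 hours at ambient room temperature.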
# uPA generation – qHTS for Inhibitors of Cell Surface uPA Generation. cell surface uPA generation assay, qHTS. 330,000 tested, 0.31% active. Potency, µM (highest dose often 38.3 µM), without a hit: at the highest dose activity change, negative = inhibition, hits mostly inhibitors; active = well fitted inhibition curve with a large enough effect; inconclusive = small, poorly fitted or top-dose-only effect; inactive = no such curve, though single readings can be large or run the other way; tested in mouse RAW 264.7 cells; note: potency is the fitted concentration of half-maximal effect; % is set by controls: 0 for no effect and ±100 for the full control effect; nearly all actives have a fitted effect of over 55% in size
# PLK1 PBD inh – qHTS for Inhibitors of PLK1-PDB (polo-like kinase 1 - polo-box domain): Primary Screen; Serine/threonine-protein kinase PLK1 (Homo sapiens), P53350; Plk1 PBD binding of FITC phosphopeptide, fluorescence polarization; Potency, µM, inactives show max response, negative = inhibition, actives largely listed as inhibitors; 360,000 tested, 2.8% active; AID 720504, 2013; note: potency is the fitted concentration of half-maximal effect; series mostly up to about 57 µM; % is set by controls: 0 for no effect and ±100 for the full control effect; nearly all actives have a fitted effect of over 65% in size
# TSG101-PTAP inh – qHTS Assay for Iinhibitors of HIV-1 Budding by Blocking the Interaction of PTAP/TSG101; Tumor susceptibility gene 101 protein (Homo sapiens), Q99816; Fluorescence polarization, FITC-PTAP peptide / Tsg101 binding; Potency, µM (top dose mostly 115 µM), without a hit: at the top dose activity change, negative = inhibition, actives largely listed as inhibitors; 340,000 tested, under 10 active; active = well fitted inhibition curve with a large enough effect in the main read-out, with a control signal flat, not every such curve was filed as active; inconclusive = small, poorly fitted or top-dose-only effect, or effect the other way, or a change in a side signal; inactive = no such curve, though single readings can be large or run the other way; note: potency is the fitted concentration of half-maximal effect; % of control where 0% means no effect
#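 Fluorescence anisotropy tracks displacement of a FITC-tagged PTAP peptide (50 nM) from the Tsg101 binding domain (10 uM), following a 20 min room-temperature incubation at pH 7.5.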
# USP1-UAF1 confirm – Inhibitors of USP1/UAF1: Hit Validation in Primary Assay; shares compounds with VDR inhibitor; Ub-Rhodamine cleavage, fluorescence kinetic read; Potency, µM (highest dose often 114 µM), inactives show top-dose activity change, negative = inhibition, hits mostly inhibitors; 50 tested, 50% active; AID 540327, 2011
# VDR inh confirm – qHTS for Inhibitors of the vitamin D receptor (VDR): Hit Validation in Primary Screen; shares compounds with VDR inhibitor; 840 tested, 89% active; VDR-coactivator inhibition assay, qHTS confirmation; Potency, µM, usual class: inhibitors; note: potency is the fitted concentration of half-maximal effect
# VDR FP fluor – qHTS for Inhibitors of the vitamin D receptor (VDR): Hit Validation using a Fluorescein Assay; shares compounds with VDR inhibitor; VDR-coactivator binding, fluorescein fluorescence polarization; Potency, µM (top dose mostly 57.1 µM), for the others: at the top dose activity change, negative = inhibition, most hits filed as inhibitors; 840 tested, 48% active; note: potency is the fitted concentration of half-maximal effect
# VDR bla – qHTS for Inhibitors of the vitamin D receptor (VDR): Hit Validation using a Beta-Lactamase Assay; shares compounds with VDR inhibitor; VDR beta-lactamase reporter cells, FRET ratio; cells co-treated with VDR agonist LG190178; Potency, µM (series often up to 46.1 µM), for the others: at the highest dose activity change, negative = inhibition, most hits filed as inhibitors; 840 tested, 23% active; AID 602202, 2012; note: potency is the fitted concentration of half-maximal effect; % is set by controls: 0 for no effect and ±100 for the full control effect
# VDR cytotox – qHTS for Inhibitors of the vitamin D receptor (VDR): Hit Validation using a Cytotoxicity Assay. 840 tested, 18% active. shares compounds with VDR inhibitor. cytotoxicity counter-screen, cell viability, qHTS. Potency, µM (doses to about 48.3 µM), for the others: at the highest dose activity change, negative = cytotoxicity, most hits filed as cytotoxic;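 note: potency is the fitted concentration of half-maximal effect; plate controls were DMSO for no effect and high-concentration cycloheximide for full effect; nearly all actives have a fitted effect of over 75% in size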
# Active calls of the source: *; ? = inconclusive; nt = no result given; ! = not confirmed by another sample. The list is not random: actives were taken first. Their share in the collection is about 3.1%. Unless noted, calls come from the whole dose curve; as a rule, active = well fitted curve in the direction sought with a large enough effect; inconclusive = small, poorly fitted or top-dose-only effect, or another doubt; inactive = no such curve, though single readings can be large; an effect the other way counts as inactive or inconclusive.
SMILES,TSHR antag,VDR inhibitor,uPA generation,PLK1 PBD inh,TSG101-PTAP inh,VDR inh confirm,VDR FP fluor,VDR bla,VDR cytotox,others
CCCC(=O)OCCNc1cc(Sc2nc3ccccc3[nH]2)c2nonc2c1[N+](=O)[O-],-42,20µM*,-4%,1.9µM*,-5%,8.4*,?,?,23µM*,
CCC1C/C(=C\c2cccnc2)C(=O)/C(=C/c2cccnc2)C1 (centres undefined),-14,22µM*,-12%,-17%,-2%,5.3*,3.5µM*,5.8µM*,21µM*,
c1ccc(-c2nnc3sc(-c4csc5c4CCCC5)nn23)cc1,-2,?,-6%,11µM*,0%,14*,10µM*,?,?,
Fc1ccc2[nH]c3c(N4CCc5ccccc5C4)ncnc3c2c1,?,-9%,-2%,-1%,-1%,nt,nt,nt,nt,
O=C(/C=C/c1ccc([N+](=O)[O-])cc1)c1cccs1,2,?,3%,?,-8%,?,7.1µM*,?,-9%,
CCOc1ccc(C(=O)Nc2ccc(S(=O)(=O)N3CCCCC3c3cccnc3)cc2)cc1 (centres undefined),nt,-5%,nt,nt,nt,nt,nt,nt,nt,
COc1ccc(NC(=O)/C(Cl)=C(/Cl)S(=O)Cc2ccc(Cl)cc2)cn1 (centres undefined),?,11µM*,24%,1.3µM*,0%,4.2*,2.8µM*,1.8µM*,11µM*,
Clc1ccccc1CSc1nnc(Cn2cnc3ccccc32)n1-c1ccccc1,-3,-4%,0%,-6%,-5%,nt,nt,nt,nt,
CCC(=O)OCCNc1cc(Sc2nccn2C)c2nonc2c1[N+](=O)[O-],-97*,32µM*,8%,2.1µM*,-2%,21*,?,?,15µM*,
C=C(C)[C@@H]1C2=CC(C(=O)OC)=C(C[C@@H](C(=C)C)[C@H]3O[C@H]3C3=C[C@H]1OC3=O)O2,nt,20µM*,nt,nt,nt,7.1*,14µM*,?,17µM*,
O=c1cc(-c2ccccc2)oc2c(O)c(O)ccc12,nt,13µM*,nt,nt,nt,20*,25µM*,23µM*,?,
Cc1ccc(NC(=O)Nc2cccs2)c(C)c1,nt,-9%,nt,nt,nt,nt,nt,nt,nt,
CC(=O)Nc1ccc(-c2cc(N)n(-c3ccccc3)n2)cc1,5,1%,0%,0%,-1%,nt,nt,nt,nt,
O=C(Cn1cnc2ccccc21)Nc1cccc([N+](=O)[O-])c1,-6,-18%,-45%,7%,-5%,nt,nt,nt,nt,
CCC(C)[C@@H](NC(=O)OC(C)(C)C)c1nnc(S(=O)(=O)Cc2cccc(C)c2)o1 (some centres undefined),-72*,25µM*,-19%,8.4µM*,2%,4.7*,?,?,?,
Cc1cc(N2CCOCC2)ccc1/C=C\[N+](=O)[O-],2,28µM*,-17%,13µM*,-6%,6.7*,43%,?,16µM*,
Cc1nc2sccn2c(=O)c1CCN1CCC(=C(c2ccc(F)cc2)c2ccc(F)cc2)CC1,-19,79µM*!,-15%,-6%,-4%,nt,nt,nt,nt,USP1-UAF1 confirm=?
Cc1ccc(NS(=O)(=O)c2ccc(NC(=O)C3CC3)cc2)c(C)c1,-18,-1%,6%,2%,0%,nt,nt,nt,nt,
O=C(O)CCn1c(SCc2ccccc2)nc2ccccc21,-2,-9%,-10%,2%,-5%,nt,nt,nt,nt,
Cc1ccc(NN2C(=O)C=C(c3ccccc3)C2=O)cc1,-2,25µM*,-13%,8.4µM*,-2%,8.4*,?,?,-2%,
CCc1ccc(N2C(=O)CC(c3cc(OC)ccc3OC)C3=C2COC3=O)cc1 (centres undefined),nt,-11%,nt,nt,nt,nt,nt,nt,nt,
CC(=O)n1c2ccccc2c2nc3ccccc3nc21,18,-13%,5%,-3%,-7%,nt,nt,nt,nt,
O=C(C[n+]1csc2ccccc21)c1cccc([N+](=O)[O-])c1,nt,nt,nt,nt,nt,?,?,5%,22%,
OC(Cn1ccnc1)c1ccc(Cl)cc1Cl (centres undefined),-2,-10%,6%,-5%,0%,nt,nt,nt,nt,
COc1ccc(OC)c(-c2noc(CSc3nnc(Cc4ccccc4)n3-c3cccc(C)c3)n2)c1,nt,8%,nt,nt,nt,nt,nt,nt,nt,
SMILES,TSHR antag,VDR inhibitor,uPA generation,PLK1 PBD inh,TSG101-PTAP inh,VDR inh confirm,VDR FP fluor,VDR bla,VDR cytotox,others
O=C(Nc1cccc(S(=O)(=O)Nc2ccccc2F)c1)c1ccc2ccccc2n1,-32,16µM*,5%,1.9µM*,-1%,3.8*,?,-19%,-38%,
O=C(c1cc(C(F)(F)F)cc(C(F)(F)F)c1)N1CCC2(CC1)CN(c1ncccn1)C2,nt,-4%,nt,nt,nt,nt,nt,nt,nt,
CN1C(=O)/C(=C/c2cccc([N+](=O)[O-])c2)C(=O)N1c1ccccc1,-2,32µM*,-1%,2.4µM*,2%,13*,?,-7%,-3%,
C=CCSc1nc2sc3c(c2c(=O)n1CC)CCc1ccccc1-3,7,25µM*,nt,3µM*,-2%,2.7*,?,32%,-3%,
CCS(=O)(=O)c1ccc2oc(Nc3ccc(C(C)C)cc3)nc2c1,4,40µM*,-7%,2.7µM*,-3%,8.4*,4µM*,-11%,21%,
Cc1cc(C(Br)(Br)Br)nc2ccccc12,nt,nt,nt,nt,nt,14*,14µM*,13µM*,17µM*,
